Experimental data taken from PubChem BioAssay (NCATS).
Inconclusive results are not listed. A call without a number means that no potency is given here. The source made the active and inactive calls. Calls come from the whole dose curve; as a rule, active = well fitted inhibition curve with a large enough effect; inconclusive = small, poorly fitted or top-dose-only effect; inactive = flat fitted curve, though single readings scatter.

Experiments:
Test in all cases: qHTS profiling for inhibitors of Plasmodium falciparum proliferation (AID 504749); note: nearly all actives have a fitted effect of over 60% in size
Conditions in all cases: P. falciparum in erythrocytes, SYBR Green DNA, 72 h; series mostly up to 28.7 µM
AA1029 = system: AA1029
Method in brief: (§1)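 SYBR Green fluorescence of parasite DNA, read after lysis and overnight dark incubation, measured growth over 72 h in erythrocyte culture at 0.3% parasitemia and 2.5% hematocrit. Data normalised to DMSO and 0.29 uM artemisinin, with plate-drift correction.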

ATS95 = system: ATS95
Method in brief: as §1

C2A = system: C2A
Method in brief: as §1

CP211 = system: CP211
Method in brief: as §1

CP238 = system: CP238
Method in brief: as §1

CP252 = system: CP252
Method in brief: as §1

CP256 = system: CP256
Method in brief: as §1

CP262 = system: CP262
Method in brief: as §1

CP266 = system: CP266
Method in brief: as §1

CP268 = system: CP268
Method in brief: as §1

CP269 = system: CP269
Method in brief: as §1

CP305 = system: CP305
Method in brief: as §1

CP315 = system: CP315
Method in brief: as §1

CP325 = system: CP325
Method in brief: as §1

CP329 = system: CP329
Method in brief: as §1

DIV17 = system: DIV17
Method in brief: as §1

DIV30 = system: DIV30
Method in brief: as §1

FAB9 = system: FAB9
Method in brief: as §1

ICS = system: ICS
Method in brief: as §1

PC26 = system: PC26
Method in brief: as §1
Potency is the fitted concentration of half-maximal effect.

Structure (SMILES) | Potency (AA1029) | Potency (ATS95) | Potency (C2A) | Potency (CP211) | Potency (CP238) | Potency (CP252) | Potency (CP256) | Potency (CP262) | Potency (CP266) | Potency (CP268) | Potency (CP269) | Potency (CP305) | Potency (CP315) | Potency (CP325) | Potency (CP329) | Potency (DIV17) | Potency (DIV30) | Potency (FAB9) | Potency (ICS) | Potency (PC26)
C=C1CC[C@H](O)C/C1=C/C=C1\CCC[C@]2(C)[C@@H]([C@H](C)CCCC(C)C)CC[C@@H]12 | inactive | inactive | inactive | inactive | inactive | inactive | inactive | inactive | inactive | inactive | inactive | inactive | inactive | inactive | inactive | inactive | inactive | inactive | 10 µM (active) | inactive
Cc1c(C(=O)O)c(O)cc2c1C(=O)c1c(O)c([C@H]3O[C@H](CO)[C@@H](O)[C@H](O)[C@H]3O)c(O)c(O)c1C2=O | inactive | inactive | inactive | inactive | inactive | inactive | inactive | inactive | inactive | inactive | inactive | inactive | inactive | inactive | inactive | inactive | inactive | inactive | inactive | inactive
